# Reference: PubChem BioAssay (NCATS)
# Results filed as inconclusive are left out. A number with no mark means an inactive call. The source made the active and inactive calls. The call rests on the fitted dose curve; in most records, active means well fitted activation curve with a large enough effect; inconclusive means small, poorly fitted or top-dose-only effect, or effect the other way; inactive means flat fitted curve, though single readings scatter.
# Test: qHTS Assay for Identification of Small Molecule Agonists for Thrombopoietin (TPO) Signaling Pathway (AID 917)
# Settings: TPO signaling pathway reporter cells, agonist qHTS; series mostly up to 38.5 µM; activity, positive = activation: at the top concentration
# Protocol: NIH Molecular Libraries Screening Centers Network [MLSCN]
# NIH Chemical Genomics Center [NCGC]
# The thrombopoietin (TPO) signaling pathway was assayed in murine Ba/F3 cells stably transfected with the human TPO receptor and a luciferase reporter gene controlled by the Glycoprotein IIb promoter (provided by Axxam). BaF3 cells are an IL-3-dependent pro B cell line that upon TPO stimulation, undergo cell division and induce the megakaryocyte marker, Glycoprotein IIb. The assay was screened at the EC50 of TPO (26 pM) to identify activators of the pathway.
# NCGC Assay Protocol Summary:
# Cells were maintained at 37 C and 5% CO2in RPMI with 10% fetal bovine serum, 0.5 ng/mL murine IL-3, 100U/ml penicillin and 100 ug/ml streptomycin. Prior to plating, cells were incubated overnight in medium without IL-3. Cells were plated at 250 cells/5uL/well into white solid 1536-well plates, 23 nL of compounds were delivered by a pin tool, and 1 uL of TPO (26 pM final concentration in IL-3 deficient medium) was added. Following 24 hrs of incubation at 37 C and 5% CO2, 4 uL of Steadylite detector mix (PerkinElmer) was added, the plates incubated at room temperature for 10 min and luminescence was measured for 10 s and 2X binning by a ViewLux detector (Perkin Elmer).
# On the % scale 0 is the no-effect control and ±100 the full control effect.
Compound,"activity, positive = activation",outcome
O=C1CCCN1CC#CCN1CCCC1,-13.7%,–
CCCN(CCC)[C@@H]1CCc2ccc(O)cc2C1,–,inactive
O=C(O)Cc1cnc[nH]1,-11.7%,–
C[C@@H]1O[C@H](C[N+](C)(C)C)C[C@H]1O,6.8%,–
CC(=O)NCCc1c[nH]c2ccccc12,-7.34%,–
NCCc1c[nH]c2ccc(O)cc12,-18.2%,–
Clc1cnc(Oc2ccc(Oc3ncc(Cl)cc3Cl)cc2)c(Cl)c1,-22.4%,–
CC(C)Oc1cccnc1N(C)C1CCN(Cc2ccccc2)CC1,-16.2%,–
CCCN1CCO[C@@H]2c3cc(O)ccc3OC[C@H]21,–,inactive
NC(N)=NOCCC(N)C(=O)O (stereo not given),-12.6%,–
O=C(O)CC[N+](=O)[O-],-21.9%,–
CCCN1CCC[C@H](c2cccc(O)c2)C1,–,inactive
CNCCc1c[nH]c2ccc(O)cc12,-9.33%,–
CC1=NN=C(c2ccc(N)cc2)c2cc3c(cc2C1)OCO3,14.1%,–
C[C@]12N[C@H](Cc3ccccc31)c1ccccc12,–,inactive
Cn1cnc(CCN)c1,-14.8%,–
NCc1cc(=O)[nH]o1,-11.2%,–
NC(=NCCC[C@H](N)C(=O)O)N[N+](=O)[O-],-2.71%,–
Cc1nccc2c1[nH]c1ccccc12,-14.1%,–
NCCc1c[nH]c2ccccc12,18.7%,–
